Reference: the OligoGym collection

Target: EMILIN2
Assay: pooled miR-30 sensor sort-seq; sequence = guide strand
Settings: shRNA

Row | Sequence | sensor-assay potency score (higher = more potent)
1 | TTTATTGACACTCCCTGTCTTT | -0.458
2 | TTTCTGATCAACAAGCTGCTTC | 0.352
3 | TAGAGTTTTTACAACTATCTAT | -0.151
4 | TATTCCAGGAACTCTCTCCTGT | 0.252
5 | TTGAACTTTGTCCTTCAGGTGG | -0.378
6 | AACAACTTGAACTTTGTCCTTC | 0.591

Target: EMP1
Assay: as above
Settings: shRNA

Row | Sequence | sensor-assay potency score (higher = more potent)
7 | ATAGCCGTGGTGATACTGCGTT | -0.125
8 | TACCGTATTGGAAACCAACCAG | -0.163
9 | AATGGTGCTAACAAATAGCATA | -1.39
10 | ACCGTATTGGAAACCAACCAGA | -1.97
11 | TGATGCATCTACCGTATTGGAA | -0.931
12 | ATCTACCGTATTGGAAACCAAC | -1.95
13 | TTCGCATAATGACTAGTGTAGA | -1.4
14 | TTTTTCCAAAGACCTACTGATG | -1.45
15 | TAGCCGTGGTGATACTGCGTTC | -1.37
16 | TTGGAAACCAACCAGACATTGG | -0.971
17 | TACTGATGCATCTACCGTATTG | -1.81
18 | ATAATGACTAGTGTAGATGGAC | -0.252
19 | AATAGCATAATAACAGTAGCGA | 0.0884
20 | TTGAGGGCATCTTCACTGGCAT | -0.461
21 | ATAGCATAATAACAGTAGCGAT | -1.69
22 | TATTGGAAACCAACCAGACATT | -1.22
23 | TTCACTGGCATATGACAGGCTG | -0.108
24 | TAGTGTAGATGGACACCCCCAC | -0.261
25 | ATAATAACAGTAGCGATGTGGA | -0.819
26 | ATTCGCATAATGACTAGTGTAG | -0.191
27 | TACAGTTTTTCCAAAGACCTAC | -0.739
28 | TCACTGGCATATGACAGGCTGT | -1.18
29 | TAGCATAATAACAGTAGCGATG | -1.5

Target: ENAM
Assay: as above
Settings: shRNA

Row | Sequence | sensor-assay potency score (higher = more potent)
30 | TTGAACTTGTTGATTTCTGTAA | 0.247
31 | TTCTTTATAGAACATGGTGTGT | -0.573
32 | TGAAATACCACTGTCTTCCTGA | 0.779
33 | TAAATTGTTCCTCAGTAGCTAA | -0.863
34 | TAGAGCTAGTGGATTGTCCTTG | 0.779
35 | TTTAGGAGGATCTTCTTCTTTG | -0.209
36 | TATAATTTGATTTATTAACTTC | -0.315
37 | TTATTTGTTCTTTTGGACCCAG | 0.0187
38 | TTGAGCTTCCTCTTCGGGCTGA | 1.2
39 | TAGTCTTGTAGAGCTAGTGGAT | -0.371
40 | TACTGTTGAGAGTTTCTCCAGG | 0.393
